These results are taken from ChEMBL document CHEMBL1961873, “Compounds: GSK PKIS; Assays: Nanosyn kinase panel” (2012).

The target in assay [1] is Tyrosine-protein kinase SYK (Homo sapiens) (UniProt P43405). The settings on record: at 1 µM.
In assay [2] the target is T1, Tyrosine-protein kinase Tec (Homo sapiens) (UniProt P42680).
T1 sequence (whole entry): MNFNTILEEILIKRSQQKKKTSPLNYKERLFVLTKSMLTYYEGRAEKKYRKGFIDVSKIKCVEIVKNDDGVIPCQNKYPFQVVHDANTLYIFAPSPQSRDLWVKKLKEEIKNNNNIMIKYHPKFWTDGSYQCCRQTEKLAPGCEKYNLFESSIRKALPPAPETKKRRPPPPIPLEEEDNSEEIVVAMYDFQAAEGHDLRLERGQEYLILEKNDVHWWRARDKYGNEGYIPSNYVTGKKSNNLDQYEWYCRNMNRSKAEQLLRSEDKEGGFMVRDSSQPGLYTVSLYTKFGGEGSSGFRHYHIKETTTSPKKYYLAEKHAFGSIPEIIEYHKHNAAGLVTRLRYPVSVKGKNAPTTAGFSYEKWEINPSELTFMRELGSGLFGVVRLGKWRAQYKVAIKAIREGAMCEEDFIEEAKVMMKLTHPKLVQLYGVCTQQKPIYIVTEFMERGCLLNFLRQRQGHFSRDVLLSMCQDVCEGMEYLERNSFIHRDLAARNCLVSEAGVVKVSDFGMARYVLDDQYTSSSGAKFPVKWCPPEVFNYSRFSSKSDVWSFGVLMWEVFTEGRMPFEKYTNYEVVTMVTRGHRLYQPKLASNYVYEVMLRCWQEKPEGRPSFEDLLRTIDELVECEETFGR
The settings on record: at 0.1 µM.

In assay [3] the target is T1, Tyrosine-protein kinase Tec (Homo sapiens). Particulars: at 1 µM.
Assay [4] has as its target Angiopoietin-1 receptor (Homo sapiens) (UniProt Q02763). Particulars: at 0.1 µM.
Assay [5] has the same target. Particulars: at 1 µM.
The target of assay [6] is T2, Non-receptor tyrosine-protein kinase TNK1 (Homo sapiens) (UniProt Q13470).
T2 sequence (whole entry): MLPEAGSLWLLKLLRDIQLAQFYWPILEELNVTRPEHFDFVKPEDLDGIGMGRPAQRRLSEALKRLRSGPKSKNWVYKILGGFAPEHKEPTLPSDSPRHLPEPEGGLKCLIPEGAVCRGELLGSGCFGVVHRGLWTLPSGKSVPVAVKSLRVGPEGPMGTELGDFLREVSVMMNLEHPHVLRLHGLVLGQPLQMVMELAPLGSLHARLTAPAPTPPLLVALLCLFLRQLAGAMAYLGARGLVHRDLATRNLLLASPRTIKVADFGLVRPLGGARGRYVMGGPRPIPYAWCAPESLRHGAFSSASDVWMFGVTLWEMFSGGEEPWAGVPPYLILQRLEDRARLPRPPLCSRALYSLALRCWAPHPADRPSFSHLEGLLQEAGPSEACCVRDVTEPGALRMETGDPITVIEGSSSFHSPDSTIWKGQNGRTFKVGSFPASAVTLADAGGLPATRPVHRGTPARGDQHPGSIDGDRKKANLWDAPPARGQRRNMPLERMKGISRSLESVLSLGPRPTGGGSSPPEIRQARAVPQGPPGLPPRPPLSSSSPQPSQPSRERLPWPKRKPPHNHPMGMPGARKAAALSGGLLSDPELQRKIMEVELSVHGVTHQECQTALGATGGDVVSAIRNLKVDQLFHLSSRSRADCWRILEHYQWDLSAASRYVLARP
The settings on record: at 0.1 µM.

Assay [7] deals with T2, Non-receptor tyrosine-protein kinase TNK1 (Homo sapiens). Particulars: at 1 µM.
For assay [8], the target named is Activated CDC42 kinase 1 (Homo sapiens) (UniProt Q07912). The settings on record: at 0.1 µM.
The target is the same in assay [9]. The settings on record: at 1 µM.
Assay [10] concerns the target High affinity nerve growth factor receptor (Homo sapiens) (UniProt P04629). Particulars: at 0.1 µM.
Assay [11] shares this target. Particulars: at 1 µM.
The target in assay [12] is BDNF/NT-3 growth factors receptor (Homo sapiens) (UniProt Q16620). Particulars: at 0.1 µM.
For assay [13] the target is unchanged. Particulars: at 1 µM.
Assay [14] addresses NT-3 growth factor receptor (Homo sapiens) (UniProt Q16288). The settings on record: at 0.1 µM.
Assay [15] has the same target. Particulars: at 1 µM.
Assay [16] deals with T3, Tyrosine-protein kinase TXK (Homo sapiens) (UniProt P42681).
T3 sequence (whole entry): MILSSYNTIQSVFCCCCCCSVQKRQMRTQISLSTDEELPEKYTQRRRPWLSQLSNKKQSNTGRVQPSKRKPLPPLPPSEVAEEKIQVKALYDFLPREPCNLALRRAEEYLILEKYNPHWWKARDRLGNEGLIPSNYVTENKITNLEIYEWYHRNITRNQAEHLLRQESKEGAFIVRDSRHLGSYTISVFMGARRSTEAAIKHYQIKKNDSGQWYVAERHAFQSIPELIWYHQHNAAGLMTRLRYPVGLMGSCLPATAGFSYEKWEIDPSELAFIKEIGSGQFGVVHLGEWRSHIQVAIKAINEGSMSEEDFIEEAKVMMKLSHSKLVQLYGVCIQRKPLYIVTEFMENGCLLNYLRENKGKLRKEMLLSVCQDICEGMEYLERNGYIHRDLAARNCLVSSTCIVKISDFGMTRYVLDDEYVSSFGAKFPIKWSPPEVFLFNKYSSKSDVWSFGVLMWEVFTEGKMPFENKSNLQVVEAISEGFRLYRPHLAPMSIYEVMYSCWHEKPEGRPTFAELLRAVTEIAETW
Particulars: at 0.1 µM.

In assay [17] the target is T3, Tyrosine-protein kinase TXK (Homo sapiens). The settings on record: at 1 µM.
The target of assay [18] is Non-receptor tyrosine-protein kinase TYK2 (Homo sapiens) (UniProt P29597). The settings on record: at 0.1 µM.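 Also: each value is a mean of the inhibition readings.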
Assay [19] concerns the target T4, Dual specificity protein kinase TTK (Homo sapiens) (UniProt P33981).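 Also: reported figures are mean TTK inhibition at 1 µM.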
T4 sequence (whole entry): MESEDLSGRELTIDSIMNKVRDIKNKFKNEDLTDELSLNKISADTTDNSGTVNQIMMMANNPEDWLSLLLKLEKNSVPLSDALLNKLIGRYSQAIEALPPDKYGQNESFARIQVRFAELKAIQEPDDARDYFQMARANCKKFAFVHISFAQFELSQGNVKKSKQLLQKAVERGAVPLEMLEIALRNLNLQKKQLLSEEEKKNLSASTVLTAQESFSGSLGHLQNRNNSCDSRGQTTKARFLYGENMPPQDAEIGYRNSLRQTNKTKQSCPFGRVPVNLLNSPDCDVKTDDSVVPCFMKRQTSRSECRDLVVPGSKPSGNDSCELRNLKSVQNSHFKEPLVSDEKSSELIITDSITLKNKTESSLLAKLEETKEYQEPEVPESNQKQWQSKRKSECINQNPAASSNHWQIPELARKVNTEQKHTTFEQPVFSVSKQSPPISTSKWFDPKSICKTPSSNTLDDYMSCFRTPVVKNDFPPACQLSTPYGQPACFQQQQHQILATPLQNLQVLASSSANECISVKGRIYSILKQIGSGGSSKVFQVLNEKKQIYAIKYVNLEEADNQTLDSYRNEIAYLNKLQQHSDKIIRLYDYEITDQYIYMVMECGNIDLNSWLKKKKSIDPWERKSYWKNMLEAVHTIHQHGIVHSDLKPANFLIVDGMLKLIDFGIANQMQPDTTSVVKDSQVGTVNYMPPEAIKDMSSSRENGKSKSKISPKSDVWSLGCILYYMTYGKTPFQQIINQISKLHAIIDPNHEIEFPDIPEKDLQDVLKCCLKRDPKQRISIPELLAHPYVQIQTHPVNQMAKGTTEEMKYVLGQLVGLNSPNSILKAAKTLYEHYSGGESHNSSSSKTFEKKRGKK
The settings on record: at 1 µM.

In assay [20] the target is T5, Aurora kinase A (Homo sapiens) (UniProt O14965).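 Also: each reported value is a mean percent inhibition of Aurora-A.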
T5 sequence (whole entry): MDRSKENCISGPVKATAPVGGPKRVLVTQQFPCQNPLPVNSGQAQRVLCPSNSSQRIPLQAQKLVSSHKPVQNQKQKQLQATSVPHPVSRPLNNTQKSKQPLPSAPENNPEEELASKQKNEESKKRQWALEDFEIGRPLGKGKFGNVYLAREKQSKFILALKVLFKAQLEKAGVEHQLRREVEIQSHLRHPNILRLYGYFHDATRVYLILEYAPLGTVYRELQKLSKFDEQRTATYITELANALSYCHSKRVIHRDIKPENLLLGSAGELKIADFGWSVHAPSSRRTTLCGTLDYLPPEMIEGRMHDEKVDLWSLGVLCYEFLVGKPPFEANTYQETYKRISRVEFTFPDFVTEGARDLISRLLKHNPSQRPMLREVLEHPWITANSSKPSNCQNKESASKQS
Particulars: at 0.1 µM.

Sequence of Non-receptor tyrosine-protein kinase TYK2 (Homo sapiens) (P29597 whole entry): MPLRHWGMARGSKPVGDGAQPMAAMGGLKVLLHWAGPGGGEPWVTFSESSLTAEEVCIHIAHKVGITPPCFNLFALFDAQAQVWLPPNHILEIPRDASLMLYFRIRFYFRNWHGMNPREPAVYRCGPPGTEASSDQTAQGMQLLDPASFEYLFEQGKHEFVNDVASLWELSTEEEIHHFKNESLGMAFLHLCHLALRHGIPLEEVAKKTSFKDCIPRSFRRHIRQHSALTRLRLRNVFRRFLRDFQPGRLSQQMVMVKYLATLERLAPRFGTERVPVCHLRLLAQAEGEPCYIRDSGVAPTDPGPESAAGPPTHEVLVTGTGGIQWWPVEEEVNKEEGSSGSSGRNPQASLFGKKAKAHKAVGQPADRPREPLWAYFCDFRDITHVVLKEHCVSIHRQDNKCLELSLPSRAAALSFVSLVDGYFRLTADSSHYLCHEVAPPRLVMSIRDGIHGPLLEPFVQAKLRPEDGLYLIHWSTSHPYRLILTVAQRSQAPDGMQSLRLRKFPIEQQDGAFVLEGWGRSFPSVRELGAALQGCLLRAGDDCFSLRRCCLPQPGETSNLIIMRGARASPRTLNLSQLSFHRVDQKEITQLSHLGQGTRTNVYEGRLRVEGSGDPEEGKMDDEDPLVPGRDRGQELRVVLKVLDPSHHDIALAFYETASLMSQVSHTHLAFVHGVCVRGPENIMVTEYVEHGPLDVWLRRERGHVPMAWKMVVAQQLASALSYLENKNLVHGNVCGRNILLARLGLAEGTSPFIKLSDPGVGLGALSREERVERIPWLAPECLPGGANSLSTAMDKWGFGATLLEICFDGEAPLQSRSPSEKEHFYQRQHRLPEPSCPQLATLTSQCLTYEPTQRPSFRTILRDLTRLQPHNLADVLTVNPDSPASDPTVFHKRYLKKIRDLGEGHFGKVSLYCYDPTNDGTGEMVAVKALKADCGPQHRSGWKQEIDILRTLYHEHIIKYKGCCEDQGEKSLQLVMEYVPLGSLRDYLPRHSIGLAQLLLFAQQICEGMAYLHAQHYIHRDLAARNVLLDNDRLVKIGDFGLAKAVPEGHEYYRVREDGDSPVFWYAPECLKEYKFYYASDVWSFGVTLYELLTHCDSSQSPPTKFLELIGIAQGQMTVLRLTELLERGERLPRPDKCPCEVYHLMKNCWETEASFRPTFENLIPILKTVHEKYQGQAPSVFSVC
Sequence of High affinity nerve growth factor receptor (Homo sapiens) (P04629 33-796 limits assumed): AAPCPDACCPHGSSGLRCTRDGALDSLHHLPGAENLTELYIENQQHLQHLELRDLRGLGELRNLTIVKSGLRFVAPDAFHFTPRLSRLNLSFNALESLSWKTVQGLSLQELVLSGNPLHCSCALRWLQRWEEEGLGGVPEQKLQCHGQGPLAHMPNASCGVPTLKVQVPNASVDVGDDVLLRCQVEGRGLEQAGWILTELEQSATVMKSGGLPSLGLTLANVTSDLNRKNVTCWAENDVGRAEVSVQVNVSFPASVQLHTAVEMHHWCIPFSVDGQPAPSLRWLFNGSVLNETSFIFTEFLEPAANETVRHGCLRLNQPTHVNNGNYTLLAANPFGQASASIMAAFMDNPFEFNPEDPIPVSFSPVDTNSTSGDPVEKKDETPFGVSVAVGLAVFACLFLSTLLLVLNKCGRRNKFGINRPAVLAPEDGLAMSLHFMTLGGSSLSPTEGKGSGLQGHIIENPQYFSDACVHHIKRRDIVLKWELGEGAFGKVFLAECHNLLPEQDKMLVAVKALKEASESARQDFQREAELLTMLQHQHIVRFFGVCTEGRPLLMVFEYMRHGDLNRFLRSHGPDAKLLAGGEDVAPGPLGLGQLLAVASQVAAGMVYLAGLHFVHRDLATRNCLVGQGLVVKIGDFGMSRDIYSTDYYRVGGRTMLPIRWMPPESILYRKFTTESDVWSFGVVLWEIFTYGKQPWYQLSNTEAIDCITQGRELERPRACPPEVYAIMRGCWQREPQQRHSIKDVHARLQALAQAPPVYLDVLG
Sequence of NT-3 growth factor receptor (Homo sapiens) (Q16288 32-839 limits assumed): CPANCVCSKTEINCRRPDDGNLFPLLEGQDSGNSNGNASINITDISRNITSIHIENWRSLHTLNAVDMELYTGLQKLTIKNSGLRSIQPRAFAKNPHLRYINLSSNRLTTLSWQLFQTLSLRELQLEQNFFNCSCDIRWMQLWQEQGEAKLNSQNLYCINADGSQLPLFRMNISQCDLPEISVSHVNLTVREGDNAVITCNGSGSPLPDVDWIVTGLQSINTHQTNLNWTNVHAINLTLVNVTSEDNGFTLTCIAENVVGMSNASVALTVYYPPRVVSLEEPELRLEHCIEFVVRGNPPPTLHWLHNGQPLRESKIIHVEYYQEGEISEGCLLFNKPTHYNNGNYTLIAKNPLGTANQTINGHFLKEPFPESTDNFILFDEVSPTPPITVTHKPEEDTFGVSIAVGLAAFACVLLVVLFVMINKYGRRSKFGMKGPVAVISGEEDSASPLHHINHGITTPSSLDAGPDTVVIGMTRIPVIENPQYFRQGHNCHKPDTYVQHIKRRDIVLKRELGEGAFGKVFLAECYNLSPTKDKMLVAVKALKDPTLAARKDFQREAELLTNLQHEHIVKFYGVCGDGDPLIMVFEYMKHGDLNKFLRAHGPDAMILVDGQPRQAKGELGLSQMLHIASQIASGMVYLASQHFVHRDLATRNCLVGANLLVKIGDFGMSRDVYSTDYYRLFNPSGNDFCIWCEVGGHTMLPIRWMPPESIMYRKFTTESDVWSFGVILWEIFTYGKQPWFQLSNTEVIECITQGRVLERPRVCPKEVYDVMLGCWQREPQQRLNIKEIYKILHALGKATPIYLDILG
Sequence of Activated CDC42 kinase 1 (Homo sapiens) (Q07912 whole entry, looked up): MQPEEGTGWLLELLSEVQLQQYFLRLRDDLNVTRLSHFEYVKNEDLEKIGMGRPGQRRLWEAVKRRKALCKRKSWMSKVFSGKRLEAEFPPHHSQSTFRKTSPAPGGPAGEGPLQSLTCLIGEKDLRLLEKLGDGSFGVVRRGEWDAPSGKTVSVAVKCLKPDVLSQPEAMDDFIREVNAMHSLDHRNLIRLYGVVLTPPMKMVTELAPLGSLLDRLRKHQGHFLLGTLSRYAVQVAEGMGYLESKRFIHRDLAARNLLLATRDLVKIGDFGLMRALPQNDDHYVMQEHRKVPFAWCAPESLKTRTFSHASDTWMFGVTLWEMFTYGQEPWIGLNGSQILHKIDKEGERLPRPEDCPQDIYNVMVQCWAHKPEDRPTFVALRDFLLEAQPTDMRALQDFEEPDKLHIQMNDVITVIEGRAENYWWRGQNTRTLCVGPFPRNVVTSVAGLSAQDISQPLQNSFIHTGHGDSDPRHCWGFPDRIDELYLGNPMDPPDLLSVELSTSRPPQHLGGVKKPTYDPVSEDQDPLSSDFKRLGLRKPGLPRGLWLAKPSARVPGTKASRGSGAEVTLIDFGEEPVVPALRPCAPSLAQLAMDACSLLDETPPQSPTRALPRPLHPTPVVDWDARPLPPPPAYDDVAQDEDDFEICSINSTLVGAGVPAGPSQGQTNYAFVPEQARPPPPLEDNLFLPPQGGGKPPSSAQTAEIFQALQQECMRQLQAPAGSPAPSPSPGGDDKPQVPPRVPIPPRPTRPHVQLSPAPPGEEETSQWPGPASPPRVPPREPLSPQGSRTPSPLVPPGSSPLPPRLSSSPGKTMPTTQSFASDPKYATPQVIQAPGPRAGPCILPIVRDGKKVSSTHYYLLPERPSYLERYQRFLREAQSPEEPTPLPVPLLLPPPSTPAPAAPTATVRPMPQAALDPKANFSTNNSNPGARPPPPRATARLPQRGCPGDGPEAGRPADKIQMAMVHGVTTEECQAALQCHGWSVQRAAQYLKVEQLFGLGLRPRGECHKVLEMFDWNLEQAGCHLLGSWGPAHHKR
Sequence of Angiopoietin-1 receptor (Homo sapiens) (Q02763 whole entry): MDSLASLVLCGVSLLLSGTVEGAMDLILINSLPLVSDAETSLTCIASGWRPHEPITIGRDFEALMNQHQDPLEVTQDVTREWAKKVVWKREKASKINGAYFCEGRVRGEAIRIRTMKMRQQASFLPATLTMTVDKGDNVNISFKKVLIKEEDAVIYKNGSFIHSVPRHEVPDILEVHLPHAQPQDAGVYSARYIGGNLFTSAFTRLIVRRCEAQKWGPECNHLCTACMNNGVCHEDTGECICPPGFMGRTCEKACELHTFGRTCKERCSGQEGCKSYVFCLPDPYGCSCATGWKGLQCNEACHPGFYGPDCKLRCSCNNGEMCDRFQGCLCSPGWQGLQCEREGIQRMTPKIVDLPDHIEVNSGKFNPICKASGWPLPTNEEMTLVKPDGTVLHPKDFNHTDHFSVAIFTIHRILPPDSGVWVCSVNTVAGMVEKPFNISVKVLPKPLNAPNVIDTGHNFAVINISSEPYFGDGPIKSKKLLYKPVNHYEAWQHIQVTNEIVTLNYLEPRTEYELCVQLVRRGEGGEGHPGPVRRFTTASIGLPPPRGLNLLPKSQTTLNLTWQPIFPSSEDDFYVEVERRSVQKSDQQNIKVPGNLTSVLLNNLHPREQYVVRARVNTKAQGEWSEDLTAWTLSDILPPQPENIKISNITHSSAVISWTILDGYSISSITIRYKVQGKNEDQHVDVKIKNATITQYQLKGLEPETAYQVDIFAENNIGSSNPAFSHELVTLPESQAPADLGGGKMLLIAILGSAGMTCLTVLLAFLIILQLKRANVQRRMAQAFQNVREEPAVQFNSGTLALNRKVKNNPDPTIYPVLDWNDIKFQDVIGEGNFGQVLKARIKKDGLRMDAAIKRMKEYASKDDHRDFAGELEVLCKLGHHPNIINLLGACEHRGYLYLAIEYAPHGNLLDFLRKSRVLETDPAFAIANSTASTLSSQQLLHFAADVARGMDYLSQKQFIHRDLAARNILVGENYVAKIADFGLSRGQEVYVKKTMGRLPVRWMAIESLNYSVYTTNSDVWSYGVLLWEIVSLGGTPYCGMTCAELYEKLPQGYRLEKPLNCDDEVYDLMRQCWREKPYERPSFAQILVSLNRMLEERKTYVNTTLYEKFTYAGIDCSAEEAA

With `O=C1Nc2ccc(I)cc2C1=Cc1cc(Br)c(O)c(Br)c1`, the inhibition was determined as 1.56% in assay [1]; 7.04% in assay [2]; 3.72% in [3]; 4.71% in assay [4]; 5.55% in assay [5]; 22.7% in [6]. Moreover, the inhibition in [7] amounted to 84.5%; in assay [8], 0.67%; in assay [9], 3.22%; in [10], 2.97%; in [11], 7.89%; in assay [12] it was 2.53%. The inhibition in assay [13] was 5.74%; in assay [14] it was 1.67%; in assay [15] it was 6.01%; in assay [16], 7.46%; in assay [17], 6.98%; in [18], -1.21%. The inhibition came out at 13.3% in assay [19] and 3.6% in assay [20].
`COc1cc2ncn(-c3cc(OCc4cccs4)c(C(N)=O)s3)c2cc1OC`: the inhibition was 0.32% in assay [1]; -0.38% in [2]; 2.67% in assay [3]; 4.44% in assay [4]; 27.3% in [5]; 10.4% in [6]. Further, the inhibition in assay [7] was 53.9%; in [8], 3.84%; in assay [9], 9.04%; in assay [10], -0.38%; in assay [11], 8.7%; in assay [12], 3.23%. The inhibition is 16.9% in [13]; 6.48% in [14]; 27.2% in [15]; 0.76% in assay [16]; 5.11% in assay [17]; -2.34% in [18]. Moreover, the inhibition was 7.37% in [19] and -6.64% in assay [20].
For the compound `CN(c1ccc(NC(=O)Nc2c(Cl)cccc2Cl)cc1)c1ccnc(Nc2cccc(CS(C)(=O)=O)c2)n1`, the inhibition in assay [1] is -9.25%; in assay [2], 10.1%; in assay [3], 21.4%; in [4], 64.2%; in assay [5], 72.1%; in assay [6], 59.8%. The inhibition in assay [7] was 84.1%; in [8], 1.13%; in assay [9], 4.21%; in assay [10] it was 49.7%; in assay [11], 68.7%; in assay [12], 30.1%. Further, the inhibition in assay [13] was 55.4%; in [14], 31.7%; in assay [15], 88.6%; in assay [16], 9.28%; in assay [17] it was 21.1%; in assay [18], -2.98%. The inhibition amounted to 19.4% in [19] and 73.9% in assay [20].
Regarding `NCc1ccc(-n2c(-c3nonc3N)nc3cnccc32)cc1`, the inhibition in [1] was -0.51%; in [2], 4.69%; in [3], 4.95%; in [4], 2.68%; in [5], 3.28%; in [6] it was 5.04%. In addition, the inhibition was 3.5% in assay [7]; 1.93% in assay [8]; 5.77% in assay [9]; 1.82% in assay [10]; 2.81% in [11]; 3.11% in assay [12]. Further, the inhibition in assay [13] was 1.99%; in [14], 3.14%; in assay [15] it was 2.31%; in assay [16], 1.78%; in assay [17], 3.57%; in assay [18], -7.21%. Moreover, the inhibition in assay [19] was found to be 10.1%; in assay [20], 3.62%.

As usually defined, the inhibition is the drop in the measured response relative to a control, in per cent.
